# Measured values published in ChEMBL document CHEMBL2218924, “A broad activity screen in support of a chemogenomic map for kinase signalling research and drug discovery” (Biochem J, 2013).
# Tests used:
# [1] = target: T1, Ephrin type-B receptor 1 (Homo sapiens) (UniProt P54762); conditions: at 10 µM
# T1 sequence (whole entry): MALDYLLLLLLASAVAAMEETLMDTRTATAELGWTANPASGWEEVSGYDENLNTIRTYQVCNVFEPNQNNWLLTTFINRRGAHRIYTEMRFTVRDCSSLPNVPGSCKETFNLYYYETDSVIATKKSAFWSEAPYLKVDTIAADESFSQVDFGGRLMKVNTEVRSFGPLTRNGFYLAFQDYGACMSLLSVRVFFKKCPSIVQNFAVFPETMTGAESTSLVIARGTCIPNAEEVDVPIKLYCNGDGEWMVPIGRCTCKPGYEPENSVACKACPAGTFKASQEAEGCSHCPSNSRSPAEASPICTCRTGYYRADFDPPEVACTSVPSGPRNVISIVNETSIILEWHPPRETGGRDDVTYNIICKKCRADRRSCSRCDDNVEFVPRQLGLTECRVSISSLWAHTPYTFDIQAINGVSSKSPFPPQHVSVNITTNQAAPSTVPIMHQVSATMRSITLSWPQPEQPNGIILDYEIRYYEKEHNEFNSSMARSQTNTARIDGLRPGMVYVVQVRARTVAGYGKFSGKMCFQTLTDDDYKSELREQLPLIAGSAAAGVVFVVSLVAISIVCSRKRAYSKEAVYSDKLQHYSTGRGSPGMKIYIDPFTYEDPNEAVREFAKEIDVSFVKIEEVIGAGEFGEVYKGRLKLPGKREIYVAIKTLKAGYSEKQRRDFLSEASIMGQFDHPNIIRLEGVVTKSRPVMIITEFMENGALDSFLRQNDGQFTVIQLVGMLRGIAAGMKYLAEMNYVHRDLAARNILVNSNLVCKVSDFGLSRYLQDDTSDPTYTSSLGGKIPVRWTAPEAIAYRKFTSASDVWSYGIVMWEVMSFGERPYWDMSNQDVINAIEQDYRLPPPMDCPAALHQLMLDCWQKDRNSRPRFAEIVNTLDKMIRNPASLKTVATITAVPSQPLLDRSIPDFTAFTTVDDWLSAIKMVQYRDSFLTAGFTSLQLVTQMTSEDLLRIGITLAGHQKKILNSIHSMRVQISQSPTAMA
# [2] = target: T2, Ephrin type-B receptor 2 (Homo sapiens) (UniProt P29323); conditions: at 1 µM
# T2 sequence (whole entry): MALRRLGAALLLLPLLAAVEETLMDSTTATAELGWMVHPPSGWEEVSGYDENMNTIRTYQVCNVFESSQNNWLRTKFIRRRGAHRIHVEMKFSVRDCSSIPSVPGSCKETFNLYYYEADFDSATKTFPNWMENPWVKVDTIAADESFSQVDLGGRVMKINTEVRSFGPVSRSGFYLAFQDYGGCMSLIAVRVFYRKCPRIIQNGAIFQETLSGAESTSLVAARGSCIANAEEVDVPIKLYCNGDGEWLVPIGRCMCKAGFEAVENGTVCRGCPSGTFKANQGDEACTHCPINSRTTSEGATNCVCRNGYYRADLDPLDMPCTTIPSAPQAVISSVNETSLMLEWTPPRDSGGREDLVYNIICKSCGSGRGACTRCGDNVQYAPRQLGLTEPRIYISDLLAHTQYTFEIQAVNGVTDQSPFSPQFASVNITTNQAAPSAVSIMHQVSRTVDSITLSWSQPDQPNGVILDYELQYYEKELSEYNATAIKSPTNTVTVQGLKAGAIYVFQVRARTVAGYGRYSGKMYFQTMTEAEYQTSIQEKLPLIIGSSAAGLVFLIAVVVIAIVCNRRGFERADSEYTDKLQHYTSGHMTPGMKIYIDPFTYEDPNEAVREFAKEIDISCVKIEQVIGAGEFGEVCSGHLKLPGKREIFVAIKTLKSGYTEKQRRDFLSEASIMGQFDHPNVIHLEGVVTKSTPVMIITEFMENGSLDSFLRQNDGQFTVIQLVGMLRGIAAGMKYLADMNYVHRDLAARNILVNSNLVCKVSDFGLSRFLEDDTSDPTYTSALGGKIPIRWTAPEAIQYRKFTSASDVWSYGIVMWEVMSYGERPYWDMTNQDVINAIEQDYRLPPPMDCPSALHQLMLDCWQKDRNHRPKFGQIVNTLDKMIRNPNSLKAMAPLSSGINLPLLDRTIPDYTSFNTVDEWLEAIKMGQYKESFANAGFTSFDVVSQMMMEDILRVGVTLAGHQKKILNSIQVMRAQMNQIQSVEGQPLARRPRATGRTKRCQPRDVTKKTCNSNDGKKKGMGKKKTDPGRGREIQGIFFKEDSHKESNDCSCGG
# [3] = target: T2, Ephrin type-B receptor 2 (Homo sapiens); conditions: at 10 µM
# [4] = target: T3, Ephrin type-B receptor 3 (Homo sapiens) (UniProt P54753); conditions: at 1 µM
# T3 sequence (whole entry): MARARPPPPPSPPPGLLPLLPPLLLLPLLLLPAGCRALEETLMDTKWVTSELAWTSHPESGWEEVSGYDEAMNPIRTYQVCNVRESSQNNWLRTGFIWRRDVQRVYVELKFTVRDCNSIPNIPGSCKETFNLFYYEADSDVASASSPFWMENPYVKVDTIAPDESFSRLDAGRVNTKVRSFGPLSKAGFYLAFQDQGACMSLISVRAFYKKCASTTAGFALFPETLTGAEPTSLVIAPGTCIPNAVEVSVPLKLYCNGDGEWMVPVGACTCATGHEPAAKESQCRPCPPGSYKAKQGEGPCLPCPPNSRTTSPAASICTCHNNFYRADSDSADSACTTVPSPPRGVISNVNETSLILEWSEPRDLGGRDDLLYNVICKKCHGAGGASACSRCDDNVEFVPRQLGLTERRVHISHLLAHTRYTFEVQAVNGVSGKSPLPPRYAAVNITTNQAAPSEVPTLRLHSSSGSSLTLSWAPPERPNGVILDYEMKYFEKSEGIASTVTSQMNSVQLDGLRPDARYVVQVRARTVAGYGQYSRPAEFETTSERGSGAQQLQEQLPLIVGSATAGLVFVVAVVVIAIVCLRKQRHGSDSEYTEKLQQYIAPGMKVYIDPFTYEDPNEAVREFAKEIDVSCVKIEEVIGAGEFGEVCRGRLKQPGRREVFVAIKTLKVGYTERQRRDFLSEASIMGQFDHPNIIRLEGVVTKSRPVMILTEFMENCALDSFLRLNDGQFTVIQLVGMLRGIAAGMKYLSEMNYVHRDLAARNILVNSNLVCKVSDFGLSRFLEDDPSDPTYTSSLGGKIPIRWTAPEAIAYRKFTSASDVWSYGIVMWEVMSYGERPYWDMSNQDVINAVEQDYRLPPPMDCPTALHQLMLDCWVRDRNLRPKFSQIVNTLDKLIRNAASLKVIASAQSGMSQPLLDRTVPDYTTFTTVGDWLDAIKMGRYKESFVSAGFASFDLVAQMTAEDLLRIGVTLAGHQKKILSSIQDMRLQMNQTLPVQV
# [5] = target: T3, Ephrin type-B receptor 3 (Homo sapiens); conditions: at 10 µM
# [6] = target: T4, Ephrin type-B receptor 4 (Homo sapiens) (UniProt P54760); conditions: at 1 µM
# T4 sequence (whole entry): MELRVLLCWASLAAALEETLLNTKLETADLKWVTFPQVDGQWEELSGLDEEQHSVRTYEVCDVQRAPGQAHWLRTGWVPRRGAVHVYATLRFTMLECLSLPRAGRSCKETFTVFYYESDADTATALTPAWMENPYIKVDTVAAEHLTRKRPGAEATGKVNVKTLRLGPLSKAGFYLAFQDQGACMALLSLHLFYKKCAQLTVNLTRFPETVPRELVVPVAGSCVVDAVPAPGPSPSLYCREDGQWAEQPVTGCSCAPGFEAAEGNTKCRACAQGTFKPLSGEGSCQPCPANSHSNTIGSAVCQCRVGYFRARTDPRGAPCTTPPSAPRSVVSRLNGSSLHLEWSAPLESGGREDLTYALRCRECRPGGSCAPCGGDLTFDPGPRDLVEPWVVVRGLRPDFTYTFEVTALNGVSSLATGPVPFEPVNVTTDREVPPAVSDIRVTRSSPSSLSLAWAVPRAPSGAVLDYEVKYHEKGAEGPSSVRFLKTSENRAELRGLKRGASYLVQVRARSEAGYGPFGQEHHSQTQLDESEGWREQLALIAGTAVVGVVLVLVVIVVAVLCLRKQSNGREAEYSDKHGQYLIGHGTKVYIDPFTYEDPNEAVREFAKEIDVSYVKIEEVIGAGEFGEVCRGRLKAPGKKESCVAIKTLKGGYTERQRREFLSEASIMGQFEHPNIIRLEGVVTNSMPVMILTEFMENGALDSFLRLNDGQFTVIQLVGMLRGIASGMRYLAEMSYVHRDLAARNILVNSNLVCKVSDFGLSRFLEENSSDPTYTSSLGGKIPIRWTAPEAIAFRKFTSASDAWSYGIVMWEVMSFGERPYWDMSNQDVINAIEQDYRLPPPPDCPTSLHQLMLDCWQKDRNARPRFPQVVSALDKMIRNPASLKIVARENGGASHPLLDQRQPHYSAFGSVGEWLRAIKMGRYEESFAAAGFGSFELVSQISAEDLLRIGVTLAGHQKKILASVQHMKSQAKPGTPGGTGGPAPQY
# [7] = target: T4, Ephrin type-B receptor 4 (Homo sapiens); conditions: at 10 µM
# [8] = target: Receptor tyrosine-protein kinase erbB-4 (Homo sapiens) (UniProt Q15303); conditions: at 1 µM
# [9] = target: Receptor tyrosine-protein kinase erbB-4 (Homo sapiens) (UniProt Q15303); conditions: at 10 µM
# [10] = target: Focal adhesion kinase 1 (Homo sapiens) (UniProt Q05397); conditions: at 1 µM
# Sequence of Focal adhesion kinase 1 (Homo sapiens) (Q05397 2-1052 limits assumed): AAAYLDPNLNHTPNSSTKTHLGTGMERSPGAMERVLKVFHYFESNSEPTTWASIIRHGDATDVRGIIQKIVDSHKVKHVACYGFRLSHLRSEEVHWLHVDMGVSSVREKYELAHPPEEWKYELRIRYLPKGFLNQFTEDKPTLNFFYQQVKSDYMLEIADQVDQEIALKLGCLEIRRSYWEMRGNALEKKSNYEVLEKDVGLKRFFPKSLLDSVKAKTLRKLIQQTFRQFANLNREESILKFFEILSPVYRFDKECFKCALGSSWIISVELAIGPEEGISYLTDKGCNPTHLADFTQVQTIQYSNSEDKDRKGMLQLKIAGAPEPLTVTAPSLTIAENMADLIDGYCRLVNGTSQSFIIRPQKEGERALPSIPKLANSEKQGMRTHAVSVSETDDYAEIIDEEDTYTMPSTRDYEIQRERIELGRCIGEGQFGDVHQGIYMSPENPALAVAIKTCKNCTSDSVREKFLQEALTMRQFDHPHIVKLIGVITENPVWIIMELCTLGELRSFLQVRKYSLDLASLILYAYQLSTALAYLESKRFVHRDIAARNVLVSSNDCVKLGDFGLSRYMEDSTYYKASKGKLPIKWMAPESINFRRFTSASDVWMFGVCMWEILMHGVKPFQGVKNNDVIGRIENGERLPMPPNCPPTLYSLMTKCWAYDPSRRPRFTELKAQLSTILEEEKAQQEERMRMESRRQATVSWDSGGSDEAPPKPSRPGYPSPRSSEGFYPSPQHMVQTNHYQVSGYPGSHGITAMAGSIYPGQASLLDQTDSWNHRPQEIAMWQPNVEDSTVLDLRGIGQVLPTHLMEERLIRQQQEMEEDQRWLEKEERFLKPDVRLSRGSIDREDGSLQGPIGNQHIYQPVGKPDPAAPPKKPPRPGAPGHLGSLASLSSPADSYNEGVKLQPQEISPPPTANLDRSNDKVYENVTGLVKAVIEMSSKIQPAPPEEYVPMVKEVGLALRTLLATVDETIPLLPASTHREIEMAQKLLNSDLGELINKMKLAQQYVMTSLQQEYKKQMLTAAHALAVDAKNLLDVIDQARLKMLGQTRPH
# Sequence of Receptor tyrosine-protein kinase erbB-4 (Homo sapiens) (Q15303 whole entry): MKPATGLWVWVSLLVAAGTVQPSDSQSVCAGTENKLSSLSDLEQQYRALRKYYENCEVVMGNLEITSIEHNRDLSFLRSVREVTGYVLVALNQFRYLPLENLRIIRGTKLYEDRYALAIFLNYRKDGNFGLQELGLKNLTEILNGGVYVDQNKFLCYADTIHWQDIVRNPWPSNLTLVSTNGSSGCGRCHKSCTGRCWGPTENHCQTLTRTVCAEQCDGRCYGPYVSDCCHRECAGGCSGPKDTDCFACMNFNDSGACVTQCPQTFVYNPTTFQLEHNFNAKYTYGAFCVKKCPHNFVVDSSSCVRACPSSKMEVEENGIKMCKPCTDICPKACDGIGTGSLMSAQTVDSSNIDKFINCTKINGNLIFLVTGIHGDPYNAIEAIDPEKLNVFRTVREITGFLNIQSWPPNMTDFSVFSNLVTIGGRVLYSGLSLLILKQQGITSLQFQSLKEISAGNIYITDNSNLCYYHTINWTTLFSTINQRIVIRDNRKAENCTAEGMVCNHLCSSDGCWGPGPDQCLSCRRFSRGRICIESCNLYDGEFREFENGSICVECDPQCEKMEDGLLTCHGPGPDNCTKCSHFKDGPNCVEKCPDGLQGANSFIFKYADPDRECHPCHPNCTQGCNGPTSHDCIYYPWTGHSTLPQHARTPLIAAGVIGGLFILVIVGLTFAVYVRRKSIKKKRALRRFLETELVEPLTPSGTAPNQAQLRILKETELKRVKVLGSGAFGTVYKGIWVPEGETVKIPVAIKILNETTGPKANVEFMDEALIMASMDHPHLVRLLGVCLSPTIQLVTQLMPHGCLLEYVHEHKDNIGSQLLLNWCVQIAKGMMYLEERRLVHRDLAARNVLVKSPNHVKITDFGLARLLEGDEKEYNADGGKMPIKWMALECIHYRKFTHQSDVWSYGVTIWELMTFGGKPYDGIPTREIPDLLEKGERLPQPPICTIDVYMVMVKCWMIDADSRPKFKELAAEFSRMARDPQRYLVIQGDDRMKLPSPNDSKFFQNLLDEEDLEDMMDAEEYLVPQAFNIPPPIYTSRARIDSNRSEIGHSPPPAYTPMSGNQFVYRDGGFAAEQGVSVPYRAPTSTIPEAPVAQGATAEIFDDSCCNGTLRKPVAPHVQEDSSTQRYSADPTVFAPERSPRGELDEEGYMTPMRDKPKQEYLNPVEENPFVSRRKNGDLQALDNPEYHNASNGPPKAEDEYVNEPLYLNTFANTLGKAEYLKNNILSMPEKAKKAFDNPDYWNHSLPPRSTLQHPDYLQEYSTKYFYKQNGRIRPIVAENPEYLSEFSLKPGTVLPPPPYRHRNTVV
smiles,measurement,setting,value
CN(C)c1ccc(/C=C2\C(=O)Nc3ccccc32)cc1,residual activity,[1],80%
same,residual activity,[2],112%
same,residual activity,[3],130%
same,residual activity,[4],108% (inactive)
same,residual activity,[5],123%
same,residual activity,[6],97%
same,residual activity,[7],121%
same,residual activity,[8],115%
same,residual activity,[9],82%
same,residual activity,[10],82%
